Values without a mark were called inactive. No rule for the calls is given here.
Potency is read from the fitted curve at half-maximal effect.

This assay deals with HIV-1 nucleocapsid protein NCp7 (binding to TG oligonucleotide). In words: HIV Nucleocapsid (AID 346).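 Also: potency is for inhibitors that block NC binding and lower polarization.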 The following applies: HIV-1 NC / fluorescein-TGTGTGTG probe, fluorescence polarization. In outline: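 HIV-1 NC (100 nM) binding to fluorescein-labelled ssDNA TG4xF (10 nM) in Hepes pH 7.5, 250mM NaCl, 1uM ZnCl2, TCEP and 2-mercaptoethanol; compounds pin-transferred, 1 hr room temperature, fluorescence polarization read on CCD imager.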
`CCNc1ncc2nc(-c3ccc(F)cc3)c(=O)n(CCOC)c2n1`: the Potency is > 4 µM.
On to `Cc1cnc(CNc2ncncc2-c2ccc(C(=O)N(C)C)cc2)cn1`, for which the Potency is > 20 µM.
For `COc1ccc(CNc2nc(-c3ccoc3)nc3ccccc23)c(OC)c1` the value was > 20 µM; for `COc1ncc2nc(-c3ccc(Cl)cc3)c(=O)n(C)c2n1`, > 20 µM; for `COC(=O)N1CCC[C@@]2(CCN(c3ncccn3)C2)C1`, > 20 µM.
As for `CCNc1ncc2nc(-c3cccs3)c(=O)n(C[C@H]3CCCO3)c2n1`, the figure is > 20 µM; as for `O=C(c1cccc(F)c1)N1CCC2(CC1)CN(c1ccncc1)C2`, > 20 µM.
For `Cc1noc(C)c1-c1nccc(N(C)Cc2ccco2)n1` the value was > 20 µM.
For the compound `FC(F)(F)c1ccccc1-c1cc(N2CCNCC2)ncn1`, the Potency is > 20 µM.
As for `COC(=O)N1CCC2(CC1)CN(c1ccccn1)C2`, the figure is > 20 µM.
As for `O=C(c1cccc(F)c1)N1CCC[C@@]2(CCN(Cc3ccccc3)C2)C1`, the figure is > 20 µM; as for `COCCn1c(=O)c(C)nc2cnc(Oc3ccccc3)nc21`, > 20 µM.
For `COc1ccccc1CNc1ncnc2ccc(-c3cccc(NS(C)(=O)=O)c3)cc12` the value was > 20 µM; for `CNc1ncnc2ccc(-c3ccccc3CN(C)C)cc12`, > 20 µM; for `COc1ccc(-c2nc3cnc(N4CCOCC4)nc3n(Cc3cccs3)c2=O)cc1`, > 20 µM.
For the compound `O=c1c(-c2cccc(F)c2)nc2cncnc2n1-c1ccccc1`, the Potency is > 20 µM.
In the case of `COCCn1c(=O)c(-c2cc(F)cc(F)c2)nc2cnc(N3CCNCC3)nc21`, the Potency was > 20 µM.
As for `O=c1c(-c2cccs2)nc2cnc(Oc3ccccc3)nc2n1-c1ccccc1`, the figure is > 4 µM.
For `FC(F)(F)c1ccccc1-c1ccc2ncnc(NCCN3CCOCC3)c2c1` the value was > 20 µM; for `CN(C)c1ncc2ncc(=O)n(Cc3ccc(F)cc3)c2n1`, > 20 µM; for `O=c1c(-c2cccc(F)c2)nc2cncnc2n1Cc1ccccc1`, > 20 µM.
As for `CN1CCN(c2ncc3nc(CCc4ccccc4)c(=O)n(CCC#N)c3n2)CC1`, the figure is > 20 µM; as for `COc1cccc(-c2cncnc2NCc2cccc(C)c2)c1`, > 20 µM.
Turning to `COc1ccc(-c2nc3cnc(N4CCN(C)CC4)nc3n(C)c2=O)cc1`, the Potency was > 20 µM.
For `COc1ccc(C(=O)N2CCC3(CCCN(C(=O)NC(C)C)C3)CC2)cc1` the value was > 20 µM; for `COCCn1c(=O)c(-c2ccc(Cl)cc2)nc2cnc(Oc3ccc(OC)cc3)nc21`, > 20 µM; for `COCCNc1ncnc2ccc(-c3ccccc3C(F)(F)F)cc12`, > 20 µM.
For `CN1CCN(c2cc(-c3ccccc3C(F)(F)F)ncn2)CC1` the value was > 20 µM; for `CN1CCN(c2ncnc3ccc(-c4ccc(C(=O)N(C)C)cc4)cc23)CC1`, > 20 µM; for `c1ccc2c(N3CCOCC3)nc(-c3ccoc3)nc2c1`, > 20 µM.
For `O=c1c(-c2ccc(F)c(F)c2)nc2cncnc2n1Cc1ccc(F)cc1` the value was > 20 µM.
Turning to `COc1ccc(C(=O)N2CCC3(CC2)CCN(C(c2ccccc2)c2ccccc2)CC3)cc1`, the Potency is > 20 µM.
For `O=C(c1cc(C(F)(F)F)cc(C(F)(F)F)c1)N1CCC[C@@]2(CCN(Cc3ccncc3)C2)C1` the value was > 20 µM; for `COc1cccc(-c2nc(NC3CC3)c3ccccc3n2)c1`, > 20 µM.
For `COc1ccccc1CNc1nc(-c2cccnc2)nc2ccccc12` the value was > 20 µM; for `O=C(c1cnccn1)N1CCC2(CCCN(Cc3ccccc3)C2)CC1`, > 20 µM; for `COC(=O)N1CCC2(CCCN(c3ccc(-c4ccccc4)cc3)C2)CC1`, > 20 µM.
For `COCCn1c(=O)c(C)nc2cnc(N3CCN(C)CC3)nc21`, the Potency was > 20 µM.
As for `COCCn1c(=O)c(-c2cccs2)nc2cnc(OC)nc21`, the figure is > 20 µM.
Regarding `COCC(=O)N1CCC2(CC1)CN(c1ccccc1)C2`, the Potency was > 20 µM.

Values taken from PubChem BioAssay (NCATS).
